# PubChem BioAssay (NCATS)
# Records with an inconclusive call do not appear. Entries that show only a call come without a potency. Activity calls are given as the source filed them. The call rests on the fitted dose curve; in most records, active means well fitted inhibition curve with a large enough effect; inconclusive means small, poorly fitted or top-dose-only effect; inactive means flat fitted curve, though single readings scatter.
# Experiments:
# Assay in all cases: qHTS profiling for inhibitors of Plasmodium falciparum proliferation (AID 504749); further: nearly all actives have a fitted effect of over 60% in size
# Settings in all cases: P. falciparum in erythrocytes, SYBR Green DNA, 72 h; series mostly up to 28.7 µM
# CP268 = tested on: CP268
# Summary of the method: (§1)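 P. falciparum-infected erythrocytes (0.3% parasitemia, 2.5% hematocrit) incubated with compound 72 h at 37 C, 5% CO2. Parasite DNA detected by SYBR Green after lysis, overnight at room temperature; normalised to 0.29 uM artemisinin and DMSO.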
# CP269 = tested on: CP269
# Summary of the method: as §1
# CP286 = tested on: CP286
# Summary of the method: as §1
# CP291 = tested on: CP291
# Summary of the method: as §1
# CP297 = tested on: CP297
# Summary of the method: as §1
# CP305 = tested on: CP305
# Summary of the method: as §1
# CP315 = tested on: CP315
# Summary of the method: as §1
# CP325 = tested on: CP325
# Summary of the method: as §1
# CP329 = tested on: CP329
# Summary of the method: as §1
# CP335 = tested on: CP335
# Summary of the method: as §1
# Potency means the concentration at half of the fitted maximal effect.
SMILES,Potency (CP268),Potency (CP269),Potency (CP286),Potency (CP291),Potency (CP297),Potency (CP305),Potency (CP315),Potency (CP325),Potency (CP329),Potency (CP335)
N[C@@H](C(=O)N[C@@H]1C(=O)N2C(C(=O)O)=C(Cl)CS[C@H]12)c1ccccc1,inactive,inactive,inactive,inactive,inactive,inactive,inactive,inactive,inactive,inactive
CNS(=O)(=O)Cc1ccc2[nH]cc(CCN(C)C)c2c1,inactive,inactive,inactive,inactive,inactive,inactive,inactive,inactive,inactive,
NCCCC(O)(P(=O)(O)O)P(=O)(O)O,inactive,inactive,inactive,inactive,inactive,inactive,inactive,inactive,inactive,inactive
CC[C@H](NC(C)C)[C@H](O)c1ccc(O)c2[nH]c(=O)ccc12,inactive,inactive,inactive,inactive,inactive,inactive,inactive,inactive,inactive,inactive
Cc1cccc(Nc2ccncc2S(=O)(=O)NC(=O)NC(C)C)c1,inactive,inactive,inactive,inactive,inactive,inactive,inactive,inactive,inactive,inactive
CCOC(=O)c1ccc(OC(=O)CCCCCN=C(N)N)cc1,inactive,inactive,inactive,inactive,inactive,inactive,inactive,inactive,inactive,
CNC1CCCN(c2c(F)cc3c(=O)c(C(=O)O)cn(C4CC4)c3c2OC)C1 (stereo unspecified),inactive,inactive,inactive,inactive,inactive,inactive,inactive,inactive,inactive,inactive
CC(C)Cn1cnc2c(N)nc3ccccc3c21,inactive,inactive,inactive,inactive,inactive,inactive,inactive,inactive,inactive,inactive
CN(CCOc1ccc(CC2SC(=O)NC2=O)cc1)c1ccccn1 (stereo unspecified),inactive,inactive,inactive,inactive,inactive,inactive,inactive,inactive,inactive,inactive
S=P(N1CC1)(N1CC1)N1CC1,inactive,inactive,inactive,inactive,inactive,inactive,inactive,inactive,inactive,inactive
CC1=NN(c2ccccc2)C(=O)C1,inactive,inactive,inactive,inactive,inactive,inactive,inactive,inactive,inactive,inactive
Cc1ccnc2c1NC(=O)c1cccnc1N2C1CC1,inactive,inactive,inactive,inactive,inactive,inactive,inactive,inactive,inactive,inactive
COc1ccc2cc3[n+](cc2c1OC)CCc1cc2c(cc1-3)OCO2,1350 nM (active),953 nM (active),562 nM (active),1510 nM (active),1350 nM (active),757 nM (active),1070 nM (active),953 nM (active),953 nM (active),953 nM (active)
CN(C)CCc1c[nH]c2ccc(CS(=O)(=O)N3CCCC3)cc12,inactive,inactive,inactive,inactive,inactive,inactive,inactive,inactive,inactive,
COc1cc(NS(=O)(=O)c2ccc(N)cc2)nc(OC)n1,inactive,inactive,inactive,inactive,inactive,inactive,inactive,inactive,inactive,inactive
CC[C@H](C)C(=O)O[C@H]1C[C@@H](C)C=C2C=C[C@H](C)[C@H](CC[C@@H]3C[C@@H](O)CC(=O)O3)[C@H]21,inactive,inactive,inactive,inactive,inactive,inactive,inactive,inactive,inactive,
CCOCC(O)COc1ccc(NC(=O)CC[S+](C)C)cc1 (stereo unspecified),inactive,inactive,inactive,inactive,inactive,inactive,inactive,inactive,inactive,inactive
CCc1c2c(nc3ccc(OC(=O)N4CCC(N5CCCCC5)CC4)cc13)-c1cc3c(c(=O)n1C2)COC(=O)[C@]3(O)CC,inactive,inactive,inactive,inactive,inactive,inactive,inactive,inactive,inactive,inactive
CC(C)NCC(O)c1ccc(NS(C)(=O)=O)cc1 (stereo unspecified),inactive,inactive,inactive,inactive,inactive,inactive,inactive,inactive,inactive,inactive

SMILES,Potency (CP268),Potency (CP269),Potency (CP286),Potency (CP291),Potency (CP297),Potency (CP305),Potency (CP315),Potency (CP325),Potency (CP329),Potency (CP335)
NC(=O)c1cccnc1,inactive,inactive,inactive,inactive,inactive,inactive,inactive,inactive,inactive,inactive
CC(C)OC(=O)C(C(=O)OC(C)C)=C1SC=CS1,inactive,inactive,inactive,inactive,inactive,inactive,inactive,inactive,inactive,
Cc1cccc(N(C)C(=S)Oc2ccc3ccccc3c2)c1,inactive,inactive,inactive,inactive,inactive,inactive,inactive,inactive,inactive,inactive
N=C(N)c1ccc(OCCCCCOc2ccc(C(=N)N)cc2)cc1,1350 nM (active),536 nM (active),1120 nM (active),1200 nM (active),601 nM (active),536 nM (active),1350 nM (active),1070 nM (active),849 nM (active),1350 nM (active)
CC(C)(C#N)c1cc(Cn2cncn2)cc(C(C)(C)C#N)c1,inactive,inactive,inactive,inactive,inactive,inactive,inactive,inactive,inactive,
Cc1nnc(NS(=O)(=O)c2ccc(N)cc2)s1,inactive,inactive,inactive,inactive,inactive,inactive,inactive,inactive,inactive,inactive
CC(=O)Oc1ccccc1C(=O)Nc1ncc([N+](=O)[O-])s1,inactive,inactive,12600 nM (active),inactive,inactive,inactive,inactive,inactive,inactive,
Nc1nc(N)nc(-c2cc(Cl)ccc2Cl)n1,inactive,inactive,inactive,inactive,inactive,inactive,inactive,inactive,inactive,inactive
CCc1cc(C(N)=S)ccn1,inactive,inactive,inactive,inactive,inactive,inactive,inactive,inactive,inactive,inactive
COc1cc(NCc2ccc3nc(N)nc(N)c3c2C)cc(OC)c1OC,953 nM (active),3380 nM (active),178 nM (active),478 nM (active),426 nM (active),601 nM (active),849 nM (active),953 nM (active),379 nM (active),151 nM (active)
O=c1cc(O)c(Cl)c[nH]1,inactive,inactive,inactive,inactive,inactive,inactive,inactive,inactive,inactive,inactive
Nc1ccc(S(=O)(=O)Nc2ccccn2)cc1,inactive,inactive,inactive,inactive,inactive,inactive,inactive,inactive,inactive,inactive
O=S(=O)(O)CCS,inactive,inactive,inactive,inactive,inactive,inactive,inactive,inactive,inactive,inactive
C1CCC(C(CC2CCCCN2)C2CCCCC2)CC1 (stereo unspecified),12000 nM (active),13500 nM (active),3980 nM (active),12000 nM (active),13500 nM (active),,,,,9530 nM (active)
COc1cnc(NS(=O)(=O)c2ccc(N)cc2)nc1,inactive,inactive,inactive,inactive,inactive,inactive,inactive,inactive,inactive,inactive
COc1cc2c(Nc3ccc(Br)cc3F)ncnc2cc1OCC1CCN(C)CC1,2130 nM (active),5360 nM (active),3980 nM (active),3790 nM (active),,2390 nM (active),inactive,10700 nM (active),,4260 nM (active)
CCCc1cc(C(N)=S)ccn1,inactive,inactive,inactive,inactive,,inactive,inactive,inactive,inactive,inactive
CCCN[C@H]1CCc2nc(N)sc2C1,inactive,inactive,inactive,inactive,inactive,inactive,inactive,inactive,inactive,inactive
CCOC(=O)[C@H](CCc1ccccc1)N[C@H]1CS[C@H](c2cccs2)CN(CC(=O)O)C1=O,inactive,inactive,inactive,inactive,inactive,inactive,inactive,inactive,inactive,inactive
